This note sets out measurements from PubChem BioAssay (NCI).

Common to all, as to test: NCI-60 one-dose screen, 48 h (100 = growth as untreated, 0 = no growth, -100 = all killed)
What all share (details): 10 µM unless noted

Assay [1] deals with SK-MEL-2 melanoma.
Assay [2] relates to EKVX NSCLC.
Assay [3] deals with SN12C renal.
Assay [4] concerns UO-31 renal.
The test system of assay [5] is TK-10 renal.
In assay [6] the test system is ACHN renal.
The test system of assay [7] is CAKI-1 renal.
Assay [8] concerns A498 renal.
The test system of assay [9] is CCRF-CEM leukemia.
Assay [10] has as its system MOLT-4 leukemia.
Assay [11] relates to SR leukemia.
The test system of assay [12] is RPMI-8226 leukemia.
For assay [13], the system named is OVCAR-8 ovarian.
For assay [14], the system named is OVCAR-5 ovarian.
Assay [15] has as its system OVCAR-4 ovarian.
The test system of assay [16] is SK-OV-3 ovarian.
Assay [17] has as its system IGROV1 ovarian.
Assay [18] deals with OVCAR-3 ovarian.
Assay [19] deals with HS 578T breast.
In assay [20] the test system is NCI/ADR-RES ovarian.

About 83,000 compounds went through this panel and 20% of them were active in at least one assay; those are over-represented in the sample as a whole.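 Activity criterion: percent growth below 10, measured after cells in 96-well plates were exposed to a single compound concentration for 48 hours.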 A number with no mark means an inactive call. Calls of active or inactive are those of the source.

Turning to `CN1CCN(CC(=O)N(C)c2ccc(N=C(c3ccccc3)c3c(O)[nH]c4ccc([N+](=O)[O-])cc34)cc2)CC1`, the growth was 52.7% in assay [1]; 94.2% in assay [2]; 56.8% in assay [3]; 28.8% in [4]; 103% in [5]; 54% in assay [6]. The growth in [7] is 47.1%; in assay [8], 66.7%; in [9], 15.1%; in [10], 15.7%; in [11] it was 19.4%; in assay [12], 82.7%. Further, the growth in [13] was 79.6%; in assay [14], 122%; in assay [15], 57.7%; in [16] it was 14.4%; in assay [17], 49.3%; in assay [18], 73.6%. Moreover, the growth in assay [19] was 18.2%.

As to `CCCNNC(=O)c1ccc(CNC(=O)/C=C/c2ccccc2)cc1`, the growth was 45% [2.5 µM] in assay [1]; 55.2% [2.5 µM] in assay [2]; 52.8% [2.5 µM] in [3]; 22.4% [2.5 µM] in [4]; -0.401% [2.5 µM] (active) in [5]; 10.1% [2.5 µM] in [6]. Also, the growth in assay [7] was 23.1% [2.5 µM]; in assay [8], -18.4% [2.5 µM] (active); in [9], 27.3% [2.5 µM]; in assay [10], 15.3% [2.5 µM]; in assay [11], 30.8% [2.5 µM]; in assay [12], 18.9% [2.5 µM]. Besides, the growth in assay [13] was 20.7% [2.5 µM]; in assay [14] it was 18.1% [2.5 µM]; in assay [15], 63.2% [2.5 µM]; in assay [16], 8.72% [2.5 µM] (active); in assay [17] it was 30.5% [2.5 µM]; in assay [18], 47.6% [2.5 µM]. For the same compound, the growth in [19] was 47.3% [2.5 µM].

Take `COc1ccccc1NC(=O)n1c(=O)cc(C)c2ccc(O)cc21`: the growth in assay [1] was 101%; in [2] it was 100%; in assay [3], 101%; in assay [4], 88.6%; in assay [5] it was 111%; in [6] it was 110%. For the same compound, the growth in assay [7] is 99.6%; in assay [8], 113%; in [9], 107%; in assay [10], 103%; in [11] it was 118%; in [12], 109%. Moreover, the growth in assay [13] was 106%; in [14], 112%; in [15], 110%; in assay [16], 100%; in [17] it was 113%; in assay [18], 113%. For the same compound, the values for the growth in assay [19] and in [20] were 110% and 107%, respectively.

For the compound `CCCn1cnc2c(c1=N)C(c1ccc(Cl)cc1)c1sc3c(F)cccc3c1O2` (stereo not given), the growth is 103% in assay [1]; 80% in assay [2]; 69.3% in assay [3]; 50.5% in assay [4]; 102% in [5]; 84.1% in assay [6]. For the same compound, the growth in [7] is 70.6%; in assay [8], 94.7%; in assay [9], 64.4%; in assay [10] it was 56.7%; in assay [11] it was 24.7%; in assay [12], 29.6%. In addition, the growth was 86.4% in [13]; 81.6% in assay [14]; 66.2% in assay [15]; 102% in assay [16]; 59.5% in [17]; 81.4% in assay [18]. Besides, in assay [19], the growth is 91.2%.

As to `CN1CCN(Cc2ccc(NC(=O)c3cc(C#Cc4cnc(N)c5ncccc45)n(C)n3)cc2C(F)(F)F)CC1`, the growth was 101% in assay [1]; 105% in [2]; 76.8% in [3]; 64% in [4]; 147% in [5]; 47.2% in assay [6]. Also, the growth in [7] is 105%; in [8], 83.2%; in [9], 4.79% (active); in assay [10], 80.9%; in assay [11] it was 2.23% (active); in assay [12] it was 69.2%. The growth in assay [13] was 69.4%; in assay [14], 140%; in [15], 114%; in [16], 111%; in assay [17], 113%; in [18] it was 119%. For the same compound, in [19], the growth was 25%.

With `CCOC(=O)C1=C(c2ccccc2)N=C2SC=C(c3cccc([N+](=O)[O-])c3)N2C1c1ccc(O)cc1` (stereo not given), the growth in [1] is 96.7%; in assay [2] it was 99.3%; in assay [3], 96%; in assay [4], 91%; in assay [5] it was 104%; in assay [6], 106%. In addition, the growth in assay [7] is 94.3%; in assay [8], 78.9%; in [9] it was 98.1%; in assay [10], 111%; in [11], 109%; in [12], 98%. The growth in assay [13] is 97.9%; in assay [14] it was 100%; in [15], 106%; in [16] it was 102%; in assay [17] it was 95.5%; in assay [18] it was 101%. In addition, the growth in assay [19] is 102%.

On to `CCN(CC)CCN1C(=O)c2c(c(C)c3c(oc4cc(OC)ccc43)c2C)C1=O`, for which the growth is 101% in assay [1]; 93.5% in assay [2]; 32.2% in assay [3]; -43.7% (active) in assay [4]; 100% in [5]; 51% in assay [6]. Moreover, the growth was 78.2% in assay [7]; 108% in assay [8]; -10.9% (active) in assay [9]; 61.1% in assay [10]; 29.3% in assay [11]; 88.1% in assay [12]. In addition, the growth was 90.6% in assay [13]; 94.2% in assay [14]; 73.8% in assay [15]; 115% in assay [16]; 42.2% in assay [17]; 112% in assay [18]. Further, the results for the growth in [19] and in [20] were 118% and 86.2%, respectively.

For `COC1=C(OC)C(=O)C(CCCCCCCCCCO)=C(C)C1=O`, the growth was 49.8% in assay [1]; 89.8% in assay [2]; 57.6% in [3]; 70.2% in assay [4]; 112% in [5]; 60.5% in assay [6]. Further, the growth is 61% in assay [7]; 103% in assay [8]; 29.1% in [9]; 28.1% in assay [10]; 24% in assay [11]; 76% in assay [12]. Besides, the growth in assay [13] is 49.4%; in assay [14], 103%; in assay [15], -13.7% (active); in [16] it was 82.7%; in [17], 57.7%; in assay [18] it was 69%. The growth in assay [19] is 92.6%; in assay [20] it was 29.2%.
